Laboratory results reported in the antibiotic and cytotoxicity screens of Wong et al. (2023).
In all, about 39,000 compounds went through this assay and about 3,300 (8.5%) were called active. This is one part of a sample in which actives are shown more often than they occur.

These molecules were tested on HepG2 (assay: cytotoxicity call (relative viability < 0.9)). Details: 10 µM.

**Q.** With COc1ccc(S(=O)(=O)Nc2ccc3c(c2)C(=O)N([C@@H](C)CO)C[C@H](C)[C@@H](CN(C)S(=O)(=O)c2ccccc2)O3)cc1 as the molecule, how does the cytotoxicity call read?
**A.** inactive

**Q.** How did the cytotoxicity call turn out when Cc1noc(C)c1S(=O)(=O)Nc1cccc2c1O[C@@H](CN(C)S(C)(=O)=O)[C@@H](C)CN([C@@H](C)CO)C2=O was run?
**A.** active

**Q.** Which cytotoxicity call does the source give for CC(C)NC(=O)N(C)C[C@@H]1OCCCC[C@@H](C)Oc2ccc(NC(=O)C3CCCCC3)cc2C(=O)N([C@H](C)CO)C[C@H]1C here?
**A.** inactive

**Q.** Which cytotoxicity call does the source give for Cc1ccc(S(=O)(=O)N2C[C@H](O)COC[C@H]3O[C@@H](CC(=O)NCc4ccc5c(c4)OCO5)CC[C@@H]32)cc1 here?
**A.** inactive

**Q.** Which cytotoxicity call does the source give for COc1ccc(CN(C)C[C@H]2OCCCC[C@H](C)Oc3ccc(NS(=O)(=O)c4ccc(OC)cc4)cc3C(=O)N([C@H](C)CO)C[C@@H]2C)cc1 here?
**A.** inactive

**Q.** With COc1ccc(-n2nc(C(=O)NCC(=O)N3CCN(c4ccccc4)CC3)c3ccccc3c2=O)c(OC)c1 as the molecule, how does the cytotoxicity call read?
**A.** inactive

**Q.** Which cytotoxicity call does the source give for C[C@@H]1CCCCO[C@H](CN(C)C(=O)Nc2ccc(F)cc2)[C@H](C)CN([C@H](C)CO)C(=O)c2cc(NS(=O)(=O)c3ccccc3)ccc2O1 here?
**A.** inactive

**Q.** With COCCOC(=O)N1C(=O)[C@@]2(c3cc(C#CCNC(N)=O)ccc31)[C@H](C(=O)N1CCc3cc(OC)c(OC)cc3C1)[C@H]1C(=O)O[C@H](c3ccccc3)[C@H](c3ccccc3)N1[C@@H]2c1ccccc1OCCO as the molecule, how does the cytotoxicity call read?
**A.** inactive

**Q.** How did the cytotoxicity call turn out when COCC#Cc1cnc2c(c1)C(=O)N([C@@H](C)CO)C[C@H](C)[C@@H](CN(C)S(=O)(=O)c1cn(C)cn1)O2 was run?
**A.** active

**Q.** How did the cytotoxicity call turn out when C[C@H](CO)N1C[C@H](C)[C@@H](CN(C)S(=O)(=O)c2cn(C)cn2)Oc2cc(Br)ccc2S1(=O)=O was run?
**A.** inactive

**Q.** C[C@H](CO)N1C[C@H](C)[C@H](CN(C)Cc2ccc(F)cc2)Oc2cc(C#CCN(C)C)ccc2S1(=O)=O was tested. Which cytotoxicity call did it give?
**A.** active

**Q.** How did the cytotoxicity call turn out when Cc1ccc(S(=O)(=O)N(C)C[C@H]2OCCCC[C@H](C)Oc3ccc(NC(=O)Cc4ccccc4)cc3C(=O)N([C@@H](C)CO)C[C@H]2C)cc1 was run?
**A.** inactive

**Q.** Which cytotoxicity call does the source give for CC(C)(C)[S@@](=O)N1Cc2cc(C(=O)N[C@H]3CCN(Cc4ccccc4)C3)nc(-c3cccc(-c4cccnc4)c3)c2[C@H]1CCO here?
**A.** inactive

**Q.** How did the cytotoxicity call turn out when Clc1ccc(CCC(Cn2ccnc2)Sc2c(Cl)cccc2Cl)cc1 (centres undefined) was run?
**A.** inactive

**Q.** For C[C@@H]1CN([C@@H](C)CO)C(=O)c2cc(NS(=O)(=O)c3ccc(Cl)cc3)ccc2O[C@H]1CN(C)Cc1ccc(Cl)c(Cl)c1, which cytotoxicity call is on record?
**A.** active

**Q.** With CC(C)NC(=O)Nc1ccc2c(c1)C(=O)N([C@@H](C)CO)C[C@H](C)[C@@H](CN(C)Cc1ccc(-c3ccccc3)cc1)O2 as the molecule, how does the cytotoxicity call read?
**A.** inactive

**Q.** C[C@@H]1CN([C@@H](C)CO)C(=O)c2cccc(NC(=O)c3ccc(-c4nccs4)cc3)c2O[C@@H]1CN(C)Cc1ccc(-c2ccccc2)cc1 was tested. Which cytotoxicity call did it give?
**A.** active

**Q.** CCc1c(c/2[nH]c1/C=C/1\N=C(/C(=C/3\N=C(/C=C/4\N/C(=C2)C(=C4C)C=C)[C@@H](C)[C@@H]3CCC(=O)O)CC(=O)N[C@@H](CC(=O)O)C(=O)O)C(=C1C)C(=O)O)C was tested. Which cytotoxicity call did it give?
**A.** inactive

**Q.** With C[C@@H]1CCCCO[C@@H](CN(C)Cc2ccc(C(F)(F)F)cc2)[C@@H](C)CN([C@@H](C)CO)C(=O)c2cc(NC(=O)Nc3ccc4c(c3)OCO4)ccc2O1 as the molecule, how does the cytotoxicity call read?
**A.** inactive

**Q.** For CCCCCCCCc1ccc(-c2ccc(C(=O)O)cc2)cc1, which cytotoxicity call is on record?
**A.** inactive

**Q.** For C[C@H]1CN([C@@H](C)CO)C(=O)c2cccc(NC(=O)NC3CCCCC3)c2O[C@H]1CN(C)Cc1ccc(Oc2ccccc2)cc1, which cytotoxicity call is on record?
**A.** inactive

**Q.** COc1ccc(cc1)CN1C[C@]2(CN(C2)S(=O)(=O)c2cn(cn2)C)c2c([nH]c3cc(ccc23)OC)[C@H]1CO was tested. Which cytotoxicity call did it give?
**A.** inactive

**Q.** How did the cytotoxicity call turn out when C[C@@H]1CN([C@H](C)CO)C(=O)Cc2cc(NC(=O)Cc3ccccc3)ccc2O[C@H]1CN(C)S(=O)(=O)c1ccc(F)cc1 was run?
**A.** inactive

**Q.** CCOC(=O)CCCCCC(=O)Nc1ccc2c(c1)C(=O)N([C@@H](C)CO)C[C@@H](C)[C@H](CN(C)S(=O)(=O)c1cccs1)OCCCC[C@H](C)O2 was tested. Which cytotoxicity call did it give?
**A.** inactive

**Q.** For C[C@H]1CN([C@@H](C)CO)C(=O)c2cccc(NS(=O)(=O)c3ccc(Cl)cc3)c2O[C@H]1CN(C)C(=O)Nc1ccc(C(F)(F)F)cc1, which cytotoxicity call is on record?
**A.** inactive

**Q.** With Cc1ccc(S(=O)(=O)N(C)C[C@H]2Oc3ccc(NC(=O)C4CC4)cc3CC(=O)N([C@@H](C)CO)C[C@@H]2C)cc1 as the molecule, how does the cytotoxicity call read?
**A.** inactive

**Q.** With C[C@@H]1CN([C@H](C)CO)C(=O)Cc2cc(NC(=O)CCCCCC(=O)Nc3ccccc3N)ccc2O[C@@H]1CN(C)Cc1ccc(Cl)c(Cl)c1 as the molecule, how does the cytotoxicity call read?
**A.** active

**Q.** Which cytotoxicity call does the source give for C[C@H](CO)N1C[C@H](C)[C@@H](CN(C)Cc2ccc(C(F)(F)F)cc2)Oc2ccc(NC(=O)Cc3ccccc3)cc2C1=O here?
**A.** inactive

**Q.** Which cytotoxicity call does the source give for C[C@@H]1CN([C@@H](C)CO)C(=O)c2cccc(NC(=O)CCCCCC(=O)Nc3ccccc3N)c2O[C@H]1CN(C)C(=O)Nc1cccc2ccccc12 here?
**A.** inactive

**Q.** With O=c1[nH]ccn(-c2ccccc2)c1=O as the molecule, how does the cytotoxicity call read?
**A.** active

**Q.** For C[C@H]1CCCCO[C@H](CN(C)C(=O)c2ccccc2)[C@@H](C)CN([C@@H](C)CO)C(=O)c2cc(NC(=O)CCC(F)(F)F)ccc2O1, which cytotoxicity call is on record?
**A.** inactive

**Q.** For C[C@@H]1CN([C@@H](C)CO)C(=O)c2cccc(NC(=O)Nc3ccc(C(F)(F)F)cc3)c2O[C@H]1CN(C)Cc1ccc(Cl)c(Cl)c1, which cytotoxicity call is on record?
**A.** active

**Q.** CC(C)(C)[S@@](=O)N1Cc2cc(C(=O)NCc3ccc4c(c3)OCO4)nc(-c3cccc(-c4ccncc4)c3)c2[C@H]1CCO was tested. Which cytotoxicity call did it give?
**A.** inactive

**Q.** For N[C@H]1CC[C@@H](NC(=O)[C@H]2CCc3ccccc32)CC1, which cytotoxicity call is on record?
**A.** inactive

**Q.** How did the cytotoxicity call turn out when Cc1ccc(S(=O)(=O)N(C)C[C@H]2OCCCC[C@@H](C)Oc3ccc(NS(=O)(=O)c4ccc(Cl)cc4)cc3C(=O)N([C@H](C)CO)C[C@@H]2C)cc1 was run?
**A.** inactive

**Q.** Which cytotoxicity call does the source give for CO[C@@H]1CN(C)C(=O)c2ccc(NS(C)(=O)=O)cc2OC[C@@H](C)N(C(=O)CN(C)C)C[C@@H]1C here?
**A.** inactive

**Q.** With C[C@H](CO)N1C[C@H](C)[C@H](CN(C)C(=O)Nc2ccc(F)cc2)Oc2ccc(NC(=O)Nc3ccc(C(F)(F)F)cc3)cc2CC1=O as the molecule, how does the cytotoxicity call read?
**A.** inactive

**Q.** C[C@@H]1CN([C@H](C)CO)C(=O)c2cc(NC(=O)CCN3CCOCC3)ccc2O[C@H]1CN(C)CC1CCCCC1 was tested. Which cytotoxicity call did it give?
**A.** inactive

**Q.** With Cc1ccc(S(=O)(=O)Nc2ccc3c(c2)CC(=O)N([C@H](C)CO)C[C@@H](C)[C@H](CN(C)Cc2ccc(-c4ccccc4)cc2)O3)cc1 as the molecule, how does the cytotoxicity call read?
**A.** active

**Q.** How did the cytotoxicity call turn out when C[C@H](CO)N1C[C@H](C)[C@@H](CN(C)C(=O)c2ccccc2)OCCCC[C@H](C)Oc2ccc(NS(=O)(=O)c3ccccc3)cc2C1=O was run?
**A.** inactive

**Q.** How did the cytotoxicity call turn out when COc1cc2nccc(Oc3ccc(NC(=O)C4(C(=O)Nc5ccc(F)cc5)CC4)cc3)c2cc1OC was run?
**A.** inactive

**Q.** Cn1c(=O)c2c(ncn2CC(=O)N2CCN(c3ccccc3)CC2)n(C)c1=O was tested. Which cytotoxicity call did it give?
**A.** inactive

**Q.** Which cytotoxicity call does the source give for NC(=O)N/N=C/c1ccc([N+](=O)[O-])o1 here?
**A.** inactive

**Q.** With C[C@H]1CN([C@@H](C)CO)C(=O)c2cc(NC(=O)CCCN(C)C)ccc2O[C@@H]1CN(C)C(=O)Nc1ccccc1 as the molecule, how does the cytotoxicity call read?
**A.** inactive

**Q.** For CO[C@H]1O[C@H](CO)[C@@H](OC(=O)Nc2ccc3c(c2)OCO3)[C@H](OC(=O)Nc2ccc3c(c2)OCO3)[C@@H]1OC(=O)Nc1ccc2c(c1)OCO2, which cytotoxicity call is on record?
**A.** active

**Q.** For C[C@@H]1CN([C@@H](C)CO)C(=O)c2cc(NC(=O)Cc3cn(C)c4ccccc34)ccc2O[C@@H]1CN(C)S(=O)(=O)c1cn(C)cn1, which cytotoxicity call is on record?
**A.** inactive

**Q.** How did the cytotoxicity call turn out when COc1ccc(NC(=O)N2C[C@H](O)COC[C@@H]3O[C@H](CC(=O)NC4Cc5ccccc5C4)CC[C@H]32)cc1 was run?
**A.** inactive

**Q.** How did the cytotoxicity call turn out when CO[C@H](CN(C)C(=O)Nc1ccc(C(F)(F)F)cc1)[C@H](C)CN(Cc1ccccc1Cl)[C@@H](C)CO was run?
**A.** inactive

**Q.** For O=C(CN1CCOCC1)NCC[C@H]1CC[C@@H](NC(=O)c2ccccc2F)[C@@H](CO)O1, which cytotoxicity call is on record?
**A.** inactive

**Q.** Which cytotoxicity call does the source give for C[C@H]1CN([C@@H](C)CO)C(=O)Cc2cc(NS(=O)(=O)c3ccc(F)cc3)ccc2O[C@@H]1CN(C)Cc1ccc(Cl)c(Cl)c1 here?
**A.** active

**Q.** Which cytotoxicity call does the source give for COc1ccc(S(=O)(=O)Nc2ccc3c(c2)C(=O)N([C@H](C)CO)C[C@@H](C)[C@H](CN(C)C(=O)Nc2ccc(C(F)(F)F)cc2)OCCCC[C@H](C)O3)cc1 here?
**A.** inactive

**Q.** With O=C(C[C@H]1C[C@H]2c3cc(NC(=O)NC4CCCC4)ccc3O[C@H]2[C@@H](CO)O1)NCc1ccc(-c2ccccc2)cc1 as the molecule, how does the cytotoxicity call read?
**A.** inactive

**Q.** With CC(=O)N1CCC(C(=O)O)CC1 as the molecule, how does the cytotoxicity call read?
**A.** inactive

**Q.** For Cc1ccc(S(=O)(=O)Nc2ccc3c(c2)C(=O)N([C@@H](C)CO)C[C@@H](C)[C@H](CN(C)Cc2ccc(Cl)c(Cl)c2)OCCCC[C@@H](C)O3)cc1, which cytotoxicity call is on record?
**A.** inactive

**Q.** For C[C@@H]1CN([C@H](C)CO)C(=O)c2cc(NC(=O)Nc3ccc(C(F)(F)F)cc3)ccc2O[C@H]1CN(C)C(=O)Nc1cccc2ccccc12, which cytotoxicity call is on record?
**A.** active

**Q.** Which cytotoxicity call does the source give for C[C@H]1CN([C@@H](C)CO)C(=O)Cc2cc(NS(=O)(=O)c3cn(C)cn3)ccc2O[C@@H]1CN(C)Cc1ccccc1 here?
**A.** inactive

**Q.** For COc1ccc(NC(=O)Nc2cccc3c2O[C@H](CN(C)C(=O)Nc2ccc(C(F)(F)F)cc2)[C@@H](C)CN([C@@H](C)CO)C3=O)cc1, which cytotoxicity call is on record?
**A.** inactive

**Q.** How did the cytotoxicity call turn out when Cc1ccc(S(=O)(=O)Nc2ccc3c(c2)CC(=O)N([C@H](C)CO)C[C@@H](C)[C@@H](CN(C)Cc2ccncc2)O3)cc1 was run?
**A.** active

**Q.** Which cytotoxicity call does the source give for COc1ccc(NC(=O)N(C)C[C@@H]2Oc3ccc(NC(=O)CCCCCC(=O)Nc4ccccc4N)cc3C(=O)N([C@H](C)CO)C[C@H]2C)cc1 here?
**A.** inactive

**Q.** For COc1oc(C(=O)NC2CCCCC2)c(-c2ccc(Cl)cc2)c1S(=O)(=O)c1ccc(Cl)cc1, which cytotoxicity call is on record?
**A.** inactive

**Q.** For C[C@H]1CN([C@@H](C)CO)C(=O)Cc2cc(NS(=O)(=O)c3ccccc3)ccc2O[C@H]1CN(C)S(=O)(=O)c1cn(C)cn1, which cytotoxicity call is on record?
**A.** inactive

**Q.** Which cytotoxicity call does the source give for COc1ccc(S(=O)(=O)Nc2ccc3c(c2)C(=O)N([C@H](C)CO)C[C@H](C)[C@H](CN(C)C(=O)CCC(F)(F)F)OCCCC[C@H](C)O3)cc1 here?
**A.** inactive

**Q.** C[C@H](CO)N1C[C@H](C)[C@H](CN(C)C(=O)Nc2cccc3ccccc23)OCCCC[C@H](C)Oc2ccc(NS(=O)(=O)c3cn(C)cn3)cc2C1=O was tested. Which cytotoxicity call did it give?
**A.** inactive

**Q.** COc1cccc(-c2ccc3c(c2)O[C@@H](CN(C)Cc2cncnc2)[C@@H](C)CN([C@@H](C)CO)S3(=O)=O)c1 was tested. Which cytotoxicity call did it give?
**A.** inactive

**Q.** For COc1ccc(NC(=O)N(C)C[C@@H]2Oc3ccc(NC(=O)Nc4cccc5ccccc45)cc3CC(=O)N([C@H](C)CO)C[C@H]2C)cc1, which cytotoxicity call is on record?
**A.** inactive

**Q.** With CC(C)NC(=O)Nc1ccc2c(c1)CC(=O)N([C@H](C)CO)C[C@@H](C)[C@H](CN(C)S(=O)(=O)c1ccc(Cl)cc1)O2 as the molecule, how does the cytotoxicity call read?
**A.** inactive

**Q.** Which cytotoxicity call does the source give for C[C@H](O)C#Cc1ccc2c(c1)O[C@@H](CN(C)C(=O)C1CCCCC1)[C@H](C)CN([C@H](C)CO)S2(=O)=O here?
**A.** inactive

**Q.** C[C@H]1CN([C@@H](C)CO)C(=O)c2cc(NC(=O)Nc3ccc(C(F)(F)F)cc3)ccc2O[C@H]1CN(C)S(=O)(=O)c1ccc(Cl)cc1 was tested. Which cytotoxicity call did it give?
**A.** inactive

**Q.** Which cytotoxicity call does the source give for CC(=O)Nc1ccc(CC(=O)O)cc1 here?
**A.** inactive

**Q.** With C[C@H](CO)N1C[C@H](C)[C@H](CN(C)S(C)(=O)=O)Oc2ccc(NC(=O)NC3CCCCC3)cc2CC1=O as the molecule, how does the cytotoxicity call read?
**A.** inactive

**Q.** Which cytotoxicity call does the source give for C[C@@H]1CN([C@H](C)CO)C(=O)c2cc(NC(=O)Nc3ccccc3)ccc2O[C@H]1CN(C)Cc1ccc(-c2ccccc2)cc1 here?
**A.** active

**Q.** With Cc1ccc(S(=O)(=O)Nc2ccc3c(c2)C(=O)N([C@@H](C)CO)C[C@H](C)[C@H](CN(C)C(=O)Nc2ccc(F)cc2)OCCCC[C@@H](C)O3)cc1 as the molecule, how does the cytotoxicity call read?
**A.** inactive

**Q.** With C[C@@H]1CN([C@@H](C)CO)C(=O)c2ccccc2-c2ccccc2CO[C@@H]1CN(C)C(=O)Nc1ccccc1C(F)(F)F as the molecule, how does the cytotoxicity call read?
**A.** active

**Q.** Which cytotoxicity call does the source give for C[C@@H]1CCCCO[C@H](CN(C)S(=O)(=O)c2ccc(F)cc2)[C@H](C)CN([C@H](C)CO)C(=O)c2cc(NS(=O)(=O)c3ccc(Cl)cc3)ccc2O1 here?
**A.** inactive
